Reference: PubChem BioAssay (NCATS)
Records with an inconclusive call do not appear. The source made the active and inactive calls. Unless noted, calls follow the shape of the dose curve; as a rule, active = well fitted curve in the direction sought with a large enough effect; inconclusive = small, poorly fitted or top-dose-only effect, or another doubt; inactive = no such curve, though single readings can be large; an effect the other way counts as inactive or inconclusive.

Tests used:
[1] = NCATS anti-infectives library activity on HEK293 viability as a counter-qHTS vs the C. elegans viability qHTS (AID 1745854);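 also: HEK293 cells exposed to compounds for 24 hr before the viability read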
Outline: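 Counter-screen for cytotoxicity: HEK293, 24 hr, 37C, compounds up to 41.7 uM final (a dilution series, 1:5). Readout CellTiter-Glo luminescence, 10 min RT. Digitonin control, 83.3 uM final.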

[2] = target: Catechol O-methyltransferase (Homo sapiens) (UniProt P21964); test: Confirmatory Screen for Target Class Profiling of Small Molecule Inhibitors of Methyltransferases (AID 1745852; calls by dose curve; as to activity change, negative = inhibition: % is scaled to controls: 0 for no effect and ±100 for the full control effect); conditions: MTase-Glo luminescence, SAH detection, recombinant enzyme; measured here: COMT max response; stronger effect = lower value
Sequence of Catechol O-methyltransferase (Homo sapiens) (P21964 whole entry, looked up): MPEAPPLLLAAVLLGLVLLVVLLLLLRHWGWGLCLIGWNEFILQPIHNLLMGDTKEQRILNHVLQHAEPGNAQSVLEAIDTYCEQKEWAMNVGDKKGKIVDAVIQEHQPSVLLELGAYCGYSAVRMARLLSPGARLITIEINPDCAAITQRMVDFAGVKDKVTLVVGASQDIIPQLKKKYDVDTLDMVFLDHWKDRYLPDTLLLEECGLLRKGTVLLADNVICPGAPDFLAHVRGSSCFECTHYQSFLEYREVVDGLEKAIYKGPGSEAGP

[3] = target: Guanidinoacetate N-methyltransferase (Homo sapiens) (UniProt Q14353); test: as above; conditions: activity change, negative = inhibition: at 57.3 µM (top of the series) unless noted
[4] = target: Nicotinamide N-methyltransferase (Homo sapiens) (UniProt P40261); test: as above; conditions: MTase-Glo luminescence, SAH detection, recombinant enzyme; measured here: NNMT max response; stronger effect = lower value
Sequence of Nicotinamide N-methyltransferase (Homo sapiens) (P40261 whole entry, looked up): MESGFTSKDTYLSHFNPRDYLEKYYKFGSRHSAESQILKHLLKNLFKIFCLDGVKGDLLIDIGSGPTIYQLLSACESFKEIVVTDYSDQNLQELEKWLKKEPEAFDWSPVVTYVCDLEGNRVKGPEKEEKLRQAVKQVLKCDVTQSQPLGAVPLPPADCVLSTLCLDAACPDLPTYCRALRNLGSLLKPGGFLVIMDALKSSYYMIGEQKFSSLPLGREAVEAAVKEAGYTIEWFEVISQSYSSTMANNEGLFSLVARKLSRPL

[5] = target: Phenylethanolamine N-methyltransferase (Homo sapiens) (UniProt P11086); test: as above; conditions: MTase-Glo luminescence, SAH detection, recombinant enzyme; measured here: PNMT max response; stronger effect = lower value
Sequence of Phenylethanolamine N-methyltransferase (Homo sapiens) (P11086 whole entry, looked up): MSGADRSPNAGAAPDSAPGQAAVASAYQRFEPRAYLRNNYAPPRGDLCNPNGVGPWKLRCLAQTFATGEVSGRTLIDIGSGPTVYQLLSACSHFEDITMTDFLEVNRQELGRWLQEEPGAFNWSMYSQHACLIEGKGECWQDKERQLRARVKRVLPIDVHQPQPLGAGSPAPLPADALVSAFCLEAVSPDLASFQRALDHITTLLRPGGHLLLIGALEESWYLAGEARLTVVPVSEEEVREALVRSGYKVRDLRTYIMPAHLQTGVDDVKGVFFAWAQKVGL

[6] = target: Glutathione peroxidase 1 (Homo sapiens) (UniProt P07203); test: Primary qHTS Assay for Inhibitors of Recombinant Selenoprotein Glutathione Peroxidase 1 (GPX1) (AID 1845191); also: nearly all actives have a fitted effect of over 65% in size
Sequence of Glutathione peroxidase 1 (Homo sapiens) (P07203 whole entry, looked up): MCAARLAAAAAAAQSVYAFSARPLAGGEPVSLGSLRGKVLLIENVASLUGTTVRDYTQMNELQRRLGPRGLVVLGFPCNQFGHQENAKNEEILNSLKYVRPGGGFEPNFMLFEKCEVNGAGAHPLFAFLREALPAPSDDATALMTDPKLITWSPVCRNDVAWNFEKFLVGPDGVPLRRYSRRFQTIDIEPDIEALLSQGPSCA
Outline: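 GR-coupled readout: NADPH consumption tracked by fluorescence, ex 340/em 450 nm, at t=0 and after 15 min at RT. Final mix 10 nM GPX1, 1 mM GSH, 0.5 mM CHP, 0.5 mM NADPH, 100 nM GR, 0.01% BSA, following 30 min enzyme–compound preincubation.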
Potency is read from the fitted curve at half-maximal effect.

Cc1cnc(C(=O)N[C@H]2CCCCC/C=C\[C@@H]3C[C@@]3(C(=O)NS(=O)(=O)C3CC3)NC(=O)[C@@H]3C[C@@H](Oc4nc5ccccc5c5ccccc45)CN3C2=O)cn1
Potency [1]: inactive

CC(=O)Cc1cc(=O)c2c(C)cc(O)c(C3OC(CO)C(O)C(O)C3O)c2o1 (configuration not stated)
Potency [1]: inactive

Cc1ccc(-c2ccc3c(c2)C=C(C(=O)Nc2ccc(C[N+](C)(C)C4CCOCC4)cc2)CCC3)cc1
Potency [1]: inactive

C=CC(=O)N1C/C(=C\c2ccc([N+](=O)[O-])cc2)C(=O)/C(=C/c2ccc([N+](=O)[O-])cc2)C1
Potency [1]: 1.41 µM (active)

CC(C)=CCC/C(C)=C/CC/C(C)=C/C=C/C(C)=C/C(=O)O
Potency [1]: inactive

COc1cc2nc(N3CCCCC3)nc(NC3CCN(C)CC3)c2cc1OC
activity [2]: 1.4%
activity change, negative = inhibition [3]: 3.17%
activity [4]: -11.7%
activity [5]: -7.42%
Potency [6]: 18 µM (active)

Cc1nc(N(C)C(=O)Cc2ccc(-c3ccccn3)cc2)sc1S(N)(=O)=O
Potency [1]: inactive

Cc1cccc2c3c(ccc12)C1=C(C(=O)C3=O)[C@@H](C)CO1
Potency [1]: inactive

CC(=O)O[C@@]1(C)C[C@@H](O)[C@]2(O)C=CO[C@@H](OC3OC(CO)C(O)C(O)C3O)[C@@H]21 (some centres not stated)
Potency [1]: inactive

C=C1CCC2C(C)(CO)C(O)CCC2(C)C1C/C=C1\C=COC1=O (configuration not stated)
Potency [1]: inactive

C[C@H]1CC[C@@]2(O)C(C)(C)[C@@H]3CC[C@@]2(C)[C@H]1C3
Potency [1]: inactive

CC(C)Cn1c(=O)c2ccccc2n2c(CCC(=O)N3CCN(c4cccc(Cl)c4)CC3)nnc12
activity [2]: -1.89%
activity change, negative = inhibition [3]: 1.7%
activity [4]: -35.8%
activity [5]: -10.3%

Cc1ccccc1Sc1ccc(/C=C2\SC(=S)NC2=O)cc1[N+](=O)[O-]
activity [2]: -5.04%
Potency [3]: 42.9 µM (active)
activity [4]: -72.5%
activity [5]: -30.1%
Potency [6]: inactive

COc1ccc(C2C(C#N)=C(N)OC3=C2C(=O)CC(c2cccc4ccccc24)C3)cc1 (configuration not stated)
Potency [1]: inactive

COc1cc2nc(N3CCCCC3)nc(NC3CCN(Cc4ccccc4)CC3)c2cc1OC
activity [2]: 11.8%
Potency [3]: 0.968 µM (active)
activity [4]: -38.9%
activity [5]: 1.57%
Potency [6]: 16.1 µM (active)

C[C@@H]1O[C@@H](O[C@@H]2[C@@H](O)[C@H](OCCc3ccc(O)c(O)c3)O[C@H](CO)[C@H]2OC(=O)/C=C/c2ccc(O)c(O)c2)[C@H](O)[C@H](O)[C@H]1O
Potency [1]: inactive

O=c1cc(-c2ccc(O)c(O)c2)oc2c([C@@H]3O[C@H](CO)[C@@H](O)[C@H](O)[C@H]3O)c(O)cc(O)c12
Potency [1]: inactive

COc1ccc(C2CC(=O)c3cc(-c4nc(-c5cccc([N+](=O)[O-])c5)cs4)c(=O)n(-c4ccccc4N)c3C2)cc1 (configuration not stated)
activity [2]: -0.514%
activity change, negative = inhibition [3]: -4.17%
activity [4]: -5.71%
activity [5]: -5.29%
Potency [6]: inactive
